Sampled rows, rich in hits. Any-hit rate of the full collection: about 19%.
HT1080-NT tox – kills 2HG-producing HT-1080-NT fibrosarcoma cells; HT-1080-NT fibrosarcoma viability, CellTiter-Glo ATP luminescence, 48 h; Potency, µM (top dose mostly 46.1 µM), for inactives: at the top dose activity, negative = less viability, most hits filed as cytotoxic; 1.6% of 360,000 active; AID 686970;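 also: NT is the 2HG producing partner of a matched IDH1 knockdown line; potency is read from the fitted curve at half-maximal effect; 0% = DMSO-treated cells and -100% = media-only wells without cells; nearly all actives have a fitted effect of over 55% in size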
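Viability of the 2HG-overproducing fibrosarcoma line after 48 hours of compound exposure at 37 degrees C was determined by luminescence with CellTiter-Glo, and concentration-effect curves were then fitted and categorized.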
IL1B secr inh – inflammasome signaling inhibition, IL-1 beta readout; THP-1 LPS/ATP IL-1B secretion, AlphaLISA, 16 h; stronger effect = lower value; AID 743279; activity change, % at 57.5 µM; 4.7% of 360,000 active; in the data active = activity change below about -50%; inconclusive = mostly about -30% to -49%
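Secreted IL-1B measured by AlphaLISA bead assay after 16 h compound exposure of THP-1 cells; compounds (final up to 57.5 uM) added 1 h before LPS (250 ng/mL) and ATP (1.25 mM) stimulation; lower signal means less secretion.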
TDP1 cell CPT – growth inhibition of DT40 Tdp1-/-;hTDP1 cells with camptothecin (screen for TDP1 inhibitors) | chicken DT40 Tdp1-/-;hTDP1 cells + 20 nM CPT, ATP luminescence, 48 h | Potency, µM (top dose mostly 46.2 µM), for the others: top-dose activity change, negative = growth inhibition, most hits filed as inhibitors | 12% of 420,000 active | AID 686979; also: potency is read from the fitted curve at half-maximal effect; nearly all actives have a fitted effect of over 55% in size
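Chicken DT40 Tdp1-/- cells stably complemented with human TDP1 were seeded at 400 cells/well in medium containing 20 nM camptothecin, exposed to pin-transferred compounds, and grown at 37 °C for at least 48 hr. Viability was read as ATP luminescence.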
HT1080 IDH1KD tx – kills HT-1080 cells with IDH1 knockdown; AID 686971; Potency, µM (top dose mostly 46.1 µM), for inactives: top-dose activity, negative = toxicity, actives largely listed as cytotoxic; HT-1080 IDH1 knockdown viability, ATP luminescence, 48 h; 2% of 360,000 active;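 also: potency is read from the fitted curve at half-maximal effect; 0% = DMSO wells and -100% = cell-free medium wells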
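Viability of IDH1-knockdown HT-1080 fibrosarcoma cells was assessed by CellTiter-Glo after 48 h at 37 °C with titrated compound; concentration-effect curves were classified by fit quality and response size.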
DT40 TDP1 no CPT – qHTS for Inhibitors of human tyrosyl-DNA phosphodiesterase 1 (TDP1): qHTS in cells in absence of CPT | DT40 Tdp1-/- hTDP1 cells, no CPT, ATP luminescence, 48 h | Potency, µM (doses to about 46.2 µM), inactives show top-dose activity change, negative = growth inhibition, usual class: inhibitors | 15% of 420,000 active | AID 686978, 2013; also: potency is read from the fitted curve at half-maximal effect; nearly all actives have a fitted effect of over 55% in size
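Stably hTDP1-transfected Tdp1-null chicken DT40 cells were treated with library compounds minus camptothecin and grown for at least 48 hr at 37 °C, after which cellular ATP was quantified by luminescence.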
Numbers without * were called inactive; u = inconclusive; x = not tested or not shown; ! = repeats disagree; [ ] = another dose, or the depositor's remark. Unless noted, calls follow the shape of the dose curve; as a rule, active = well fitted curve in the direction sought with a large enough effect; inconclusive = small, poorly fitted or top-dose-only effect, or another doubt; inactive = no such curve, though single readings can be large; an effect the other way counts as inactive or inconclusive. Unless noted, % is scaled to controls: 0 for no effect and ±100 for the full control effect.

SMILES | HT1080-NT tox | IL1B secr inh | TDP1 cell CPT | HT1080 IDH1KD tx | DT40 TDP1 no CPT
COc1cc(-c2nn3c(Cc4ccccc4)nnc3s2)cc(OC)c1OC | -21.8% | -7.1 | 35.5µM* | -18.9% | u
COc1cccc(/C(=N/O)C2CC2c2ccc(Cl)cc2)c1 (stereo not drawn) | -5.3% | -88.4* | 5.5% | -13.6% | -17.3%
COc1ccc(-c2cc3nc(C)cc(-c4ccc(OC)cc4)n3n2)cc1 | 0.0% | 38.0 | u | -16.3% | u
Cc1ccc(CNC(=O)CN(C(=O)C2(C)CC(=O)N=C3C=CC=CN32)c2ccccc2F)cc1 (stereo not drawn) | 4.0% | 12.5 | -15.3% | -0.3% | u
C=CCn1c(SCC(=O)N2CCOCC2)nc2sc3c(c2c1=O)CCCC3 | -13.2% | -77.0* | u | -18.0% | 18.4µM*
CCOC(=O)CC1(NC(=O)c2cc(COc3ccc(F)c(F)c3)on2)CCCCC1 | -3.4% | 27.3 | 23.1µM* | -27.5% | 18.4µM*
CNc1ccc(/C=C/C(=O)c2cccc3ccccc23)cc1[N+](=O)[O-] | 14.7% | -91.8* | 16.4µM* | 1.4% | 16.4µM*
Cc1ccc(Cl)cc1N1CCN(C(=O)c2ccccc2SCC(=O)N2CCCC2)CC1 | 4.1%[9.24 µM] | -1.5 | 20.6µM* | -15.3% | 8.2µM*
Cc1cccc2cc(CN(Cc3cccnc3)C(=S)NCCCN(C)C)c(=O)[nH]c12 | -9.8% | -6.7 | 13µM* | -0.5% | u
COc1cc(OC)c(NC(=O)CC(c2cccs2)N2Cc3ccccc3C2=O)cc1Cl (stereo not drawn) | x | x | 23.1µM* | x | 18.4µM*
CCOC(=O)N/N=C/C(Cl)=C/c1ccccc1 | 6.2% | -52.6* | -25.6% | 0.6% | u
Cc1csc2nc(CCNS(=O)(=O)c3ccc(F)cc3)cn12 | x | x | -11.1% | x | 0.6%
COc1cccc(-c2nc3c(c(SCC(=O)Nc4cc(C)ccc4C)n2)Cc2c(CO)cnc(C)c2O3)c1 | x | x | -22.3% | x | -4.2%
COc1ccc(-c2[nH]ncc2C(=O)NCc2ccccc2OC)cc1 | x | x | -0.6% | x | -23.4%
CCN(CC)c1ccc(/C=N/N=C(c2ccccc2)c2ccccc2)c(O)c1 | -6.1% | -23.2 | u | -22.6% | 20.6µM*
Cc1cc(SCC(=O)Nc2ccc(O)cc2)n2nc(C)c(-c3ccccc3)c2n1 | u | -79.9* | u | u | u
C=CCNC(=O)NC(=O)COC(=O)/C(C#N)=C/c1ccc(OC)cc1 | u | 3.8 | -4.7% | 1.5% | 6.1%
N#Cc1nc(Cc2ccccc2)oc1N1CCN(c2ccccc2)CC1 | 0.0% | u | 10.3µM* | -2.3% | u
CCOC(=O)N/N=C\c1ccc([N+](=O)[O-])s1 | -17.1% | -0.9 | 16.4µM* | u | 23.1µM*
CCOc1ccc(NC(=O)c2cnn(-c3ccc(C)c(C)c3)c2C2CCN(C(=O)OC(C)(C)C)CC2)cc1 | x | x | 16.4µM* | x | 16.4µM*
O=C1CCC(/C=C/c2ccccc2)=NN1Cc1ccc(F)cc1 | -10.3% | -17.5 | -25.5% | -6.2% | u
Cc1cc(C)nc(SCc2nc(N)nc(-c3ccccc3O)n2)n1 | -18.3% | 56.2 | -11.3% | -19.5% | u
CCNC(=O)C1(C)CCCCN1Cc1ccc(C#N)cc1 (stereo not drawn) | 19.3% | 45.6 | u | 17.3% | u
CN(C)c1ccc(/C=N/NC(=O)c2sccc2-n2cccc2)cc1 | 2.8% | -5.0 | -3.3% | 3.9% | -15.7%
Cn1cnnc1SCC(=O)n1c2ccccc2c2ccccc21 | 8.7% | 17.1 | -10.3% | 7.2% | -18.3%
SMILES | HT1080-NT tox | IL1B secr inh | TDP1 cell CPT | HT1080 IDH1KD tx | DT40 TDP1 no CPT
Cc1ccc(N2CC(C(=O)NCC3CCCO3)CC2=O)cc1Cl (stereo not drawn) | 4.2% | 25.9 | 1.1% | 14.6% | -14.0%
Cc1ccc(N2C(=O)N(CC(=O)Nc3cccc(Cl)c3)C(=O)C2C)cc1 (stereo not drawn) | 9.2% | -60.6* | u | -4.2% | u
c1ccc(CSc2nnnn2-c2ccccc2)cc1 | 2.9% | u | -19.5% | u | 0.4%
CCOC(=O)C1CCCN(C(=O)c2ccc(-c3ccc([N+](=O)[O-])cc3)o2)C1 (stereo not drawn) | 1.5% | -22.4 | 11.6µM* | -26.0% | 11.6µM*
Cc1onc(-c2ccccc2)c1C(=O)NC1CCCCC1C (stereo not drawn) | 13.4% | 8.0 | u | 14.0% | -14.3%
COCC(=O)N1CCC[C@@]2(CCN(c3ccncc3)C2)C1 | x | x | -1.7% | x | -5.0%
CCOC(=O)Nc1ccc2c(c1)Nc1ccccc1S2 | u | -65.6* | 23.1µM* | u | 20.6µM*
COC(=O)c1ccc(CSc2nnc(-c3c[nH]c4ccccc34)n2C)o1 | 12.0% | -0.8 | 23.1µM* | 9.8% | 13µM*
CCOc1ccc(C2C(C#N)=C(N)N(N(C)C)C3=C2C(=O)CC(C)(C)C3)cc1 (stereo not drawn) | -2.4% | -10.5 | -28.9% | 4.9% | -4.1%
Cc1cc(C)cc(NC(=O)CSc2nc3ccncc3[nH]2)c1 | -3.1% | 26.8 | 6.51µM* | 1.0% | 16.4µM*
COC(=O)[C@@H]1C[C@H]2CC[C@H](O)C[C@H]2N1Cc1ccccc1OS(=O)(=O)c1ccc(C)cc1 | 7.9% | 14.7 | u | 13.0% | u
CCOC(=O)C[C@@H]1OC[C@H](C(C)C)N1S(=O)(=O)c1ccc(C)cc1 | 6.9% | 23.9 | u | -0.4% | u
CCOc1ccc2oc(-c3ccccc3)c(C(=O)N(C)C)c2c1 | -24.7% | -0.3 | u | -10.1% | 18.4µM*
O=C1C=C(c2ccccc2)OC(=O)C1C(=O)c1ccccc1 (stereo not drawn) | -26.9% | 4.7 | -17.9% | -5.4% | -18.8%
CO/N=C/C(=N\Nc1ccc(C)cc1)C(=O)c1ccc(OC)cc1 | u | -10.5 | 4.11µM* | 2.91µM* | 3.26µM*
Cn1c(=O)c(/C=C/c2ccc(F)cc2)nc2ccccc21 | -6.5% | -9.9 | u | -15.5% | 23.1µM*
COc1cc(OC)cc(-c2nnc(SCC(=O)N3CCCc4ccccc43)o2)c1 | -4.2% | -3.3 | u | -2.4% | 20.6µM*
CCCn1c(C2CCCN2c2nc(-c3cccc(Br)c3)cs2)nc2cc(Cl)c(Cl)cc21 (stereo not drawn) | 0.0% | -5.6 | u | -10.9% | 18.4µM*
CC1=Nc2ccccc2/C1=C\c1sc(Nc2ccc(C)cc2)nc1O | 0.92µM* | -52.9* | 0.581µM* | 0.651µM* | 0.92µM*
